The nature of experiment [1]: Her2 expression decrease, cell viability multiplex – SKBR3 breast tumor cells, AlphaScreen, ATP viability, primary screen (AID 461;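 active = Her2 level under about 52% in both replicate screens, with viability over 70% of control, limit read from the data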;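 for Her2 level: lower value means less Her2 protein in the cells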;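 for viability: percent of carrier control wells set as 100% viability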). The following applies: SKBR3 Her2 protein level, 18-24 h, measured here: SKBR3 viability, ATP luminescence, at 10 µM.
Experiment [2] deals with Receptor tyrosine-protein kinase erbB-2 (Homo sapiens) (UniProt P04626). Described as above. The following applies: 18-24 h, at 10 µM, stronger effect = lower value.
Sequence of Receptor tyrosine-protein kinase erbB-2 (Homo sapiens) (P04626 whole entry, looked up): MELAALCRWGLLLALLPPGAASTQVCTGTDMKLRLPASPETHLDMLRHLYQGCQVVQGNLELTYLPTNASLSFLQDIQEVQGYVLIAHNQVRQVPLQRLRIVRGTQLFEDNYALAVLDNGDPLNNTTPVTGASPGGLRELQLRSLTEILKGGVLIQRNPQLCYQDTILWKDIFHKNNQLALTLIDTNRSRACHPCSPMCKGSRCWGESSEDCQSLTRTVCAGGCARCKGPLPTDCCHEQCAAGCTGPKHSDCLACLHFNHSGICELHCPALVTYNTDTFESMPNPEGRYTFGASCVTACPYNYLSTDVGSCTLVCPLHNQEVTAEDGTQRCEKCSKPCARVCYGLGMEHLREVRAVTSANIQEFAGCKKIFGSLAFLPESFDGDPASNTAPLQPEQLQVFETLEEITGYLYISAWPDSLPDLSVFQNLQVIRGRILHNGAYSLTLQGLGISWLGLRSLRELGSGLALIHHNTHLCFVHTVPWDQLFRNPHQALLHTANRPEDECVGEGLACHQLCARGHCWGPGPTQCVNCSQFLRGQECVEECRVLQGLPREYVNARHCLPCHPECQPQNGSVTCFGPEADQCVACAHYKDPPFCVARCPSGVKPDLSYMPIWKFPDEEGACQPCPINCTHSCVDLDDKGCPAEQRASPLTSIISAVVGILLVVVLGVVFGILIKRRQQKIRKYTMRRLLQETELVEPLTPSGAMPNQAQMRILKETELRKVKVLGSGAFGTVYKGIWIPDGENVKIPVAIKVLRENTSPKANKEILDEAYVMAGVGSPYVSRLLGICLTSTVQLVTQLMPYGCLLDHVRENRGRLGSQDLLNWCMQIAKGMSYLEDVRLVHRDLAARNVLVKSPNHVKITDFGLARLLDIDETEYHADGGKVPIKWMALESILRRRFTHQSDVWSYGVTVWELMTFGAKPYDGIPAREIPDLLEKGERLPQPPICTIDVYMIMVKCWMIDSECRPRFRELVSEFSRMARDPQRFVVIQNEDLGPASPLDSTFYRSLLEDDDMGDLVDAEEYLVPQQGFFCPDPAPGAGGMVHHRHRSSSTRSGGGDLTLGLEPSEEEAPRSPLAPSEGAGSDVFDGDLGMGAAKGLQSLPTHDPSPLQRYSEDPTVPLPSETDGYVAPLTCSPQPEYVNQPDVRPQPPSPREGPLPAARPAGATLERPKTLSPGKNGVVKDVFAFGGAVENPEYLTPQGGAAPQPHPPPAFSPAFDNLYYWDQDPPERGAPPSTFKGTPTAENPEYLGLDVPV
Experiment [3] can be described thus: reduced viability of SK-BR-3 breast cancer cells – cell-based, 24 h, human, pilot screen (AID 572).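 Note: compound exposure lasted between 18 and 24 h rather than exactly 24 h; 100% = carrier-treated control wells.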 The following applies: SK-BR-3 viability, CellTiter-Glo luminescence, at 10 µM, stronger effect = lower value. (Cellular ATP, detected with luciferase, serves as a proxy for viable cell number.)
Experiment [4] can be described thus: HUVEC growth inhibition – cell-based, human, primary screen (AID 575;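 active = viability at or below 30% in both replicate assays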;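 note: 100% = median of untreated cell wells with 0.1% DMSO on each plate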). The following applies: HUVEC proliferation, CellTiter-Glo luminescence, 72 h; at 10 µM; stronger effect = lower value.
A short description of experiment [5]: H69AR cell proliferation blockers – human, duplicate replicates, primary screen (AID 580;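 active = viability at or under a set limit in both replicates, limit being median viability minus 3 SD, cut at about 48% in these data, passing the limit was not always enough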;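 note: 100% = mean luminescence of untreated wells and 0% = no signal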). The following applies: H69AR lung tumor cells viability, ATP luminescence, 72 h; at 10 µM; stronger effect = lower value.
Experiment [6] can be described thus: MRP1 drug-resistance reversers in H69AR cells – cell-based, doxorubicin co-treatment, pilot screen (AID 601;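 active = viability loss from added drug above about 55%, and viability with drug at most 40%, in both replicates, limit read from the data, passing the limit was not always enough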). The following applies: CellTiter-Glo, 72 h, at 10 µM; for differential viability (reversal): stronger effect = higher value.
A short description of experiment [7]: yeast transport mutant growth inhibition pilot in 384-well plates, post-Golgi transport modulator project (AID 636; in the data active = inhibition above about 31%). The following applies: absorbance 615 nm, about 18 h, stronger effect = higher value.
Experiment [8] in a line: growth suppression of yeast trafficking mutant, preliminary HTS, modulators of trafficking downstream of Golgi apparatus project, 1536-format plate, OD 615 nm (AID 637; in the data active = inhibition above about 30%). The following applies: yeast transport mutant growth, absorbance 615 nm, 18 h; stronger effect = higher value.
The nature of experiment [9]: S. cerevisiae growth inhibition in permissive medium (OD615), pilot counter-assay for S. cerevisiae lifespan shortening project, permissive growth control (AID 705;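 active = growth inhibition above 25% in both replicates, a cutoff set 3 SD above the mean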). The following applies: OD615, 24 h, at 10 µM, stronger effect = higher value.
Experiment [10] is described as follows: S. cerevisiae growth inhibition in restrictive medium, OD615, pilot screen, restrictive growth control, yeast lifespan reduction project (AID 706;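 active = growth inhibition above a set limit, 3 SD over mean compound inhibition, in both replicates, cut at about 43% in these data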;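 note: modified DeaD lifespan yeast strain shifted to restrictive glucose medium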). The following applies: OD615, 48 h, at 10 µM, stronger effect = higher value.
The nature of experiment [11]: doxorubicin toxicity protection in MRP-1 cells – H69AR cells, CellTiter-Glo, duplicate, MRP-1 activator project, pilot screen (AID 807;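 active = viability increase at or above a cutoff of the median across tested compounds plus 3 SD, cut at about 8.5% in these data, passing the limit was not always enough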;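 note: compound pretreatment 18-22 h then 72 h combined with doxorubicin; 0% = doxorubicin alone and 100% = vehicle without doxorubicin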). The following applies: H69AR viability with doxorubicin, CellTiter-Glo luminescence; at 10 µM; stronger effect = higher value.
The nature of experiment [12]: viability of HCT116 without oncogenic beta-catenin – human colon tumor cells, pilot screen (AID 823;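 active = cell viability at or below a set limit in both duplicate runs, the limit being the all-compound median minus 4 SD, cut at about 23% in these data, passing the limit was not always enough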;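 note: 0% = wells killed by 20 µM Hyamine and 100% = untreated DMSO cell wells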). The following applies: HCT116 beta-catenin knockout viability, CellTiter-Glo, 60 h; at 10 µM; stronger effect = lower value.
The nature of experiment [13]: viability of PTEN-null HCT116 cells – cell-based, HCT116 clonal line, CellTiter-Glo, pilot screen (AID 824;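 active = viability at or below 27.92% in each of two runs, the all-compound median minus 4 SD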;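 note: 0% = 20 µM Hyamine control and 100% = vehicle cell control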). The following applies: HCT116 PTEN-deleted viability, 60 h, at 10 µM, stronger effect = lower value.
Experiment [14] is described as follows: RAM pathway blockade in budding yeast – dse1pr::URA3 reporter, 5-FOA selection, pilot screen (AID 869;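 active = inhibition over a set limit, the all-compound mean plus 3 SD, in both replicate runs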;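 note: 0% = DMSO wells with no growth and 100% = 10 µM 1-NA-PP1 with full growth; RAM network block rescues cells from 5-FOA so hits raise OD615 growth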). The following applies: S. cerevisiae dse1pr::URA3 5-FOA growth, OD615, 2 d; at 10 µM; stronger effect = higher value; strain carries analog-sensitive mutant Cbk1 kinase.
Experiment [15] is described as follows: RAM signaling pathway blockade in yeast – S. cerevisiae, Pdr1DBD-CYC8 efflux-inhibited sensitized strain, primary screen (AID 1298;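 active = RAM network inhibition above 8.4% in each of two replicates, 3 SD over the compound average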;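 note: 0% = DMSO untreated cells without growth and 100% = 10 µM 1-NA-PP1 full growth; higher means more yeast growth rescued from 5-FOA killing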). The following applies: S. cerevisiae cbk1-as DSE1-URA3 strain, 5-FOA growth OD615, 2 d; at 50 µM; stronger effect = higher value.
[16] abbreviates: H69AR cells + 2 uM doxorubicin, measured here: viability with 2 uM doxorubicin, stronger effect = lower value.
The mark [17] stands for this setting: H69AR cells, compound alone cytotoxicity.

From PubChem BioAssay come the findings set out here.

Records with an inconclusive call do not appear. The source made the active and inactive calls.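 Rule for the calls, unless noted: active = viability at or below 10% of carrier control in both of two separate runs; inconclusive = viability at or below 10% in only one of the two runs; inactive = the rest.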

What is called viability is a read-out of living cells in per cent, often relative to untreated cells. By inhibition is commonly meant the change of the read-out against control, counted positive when it falls.

Take `COCCNC(=O)c1cc(-c2cccs2)on1`: the viability in experiment [1] was 97%; in experiment [3], 97% (inactive); in experiment [4], 84.9% (inactive); in experiment [5], 84.7% (inactive); in experiment [6] (setting [16]), 61.1%; in experiment [6] (setting [17]), 84.7%. In addition, the viability in [12] is 67.3% (inactive); in experiment [13] it was 70.6% (inactive). For the same molecule, the Her2 level in experiment [2] was 77.5% (inactive). The differential viability (reversal) in [6] (H69AR cells + 2 uM doxorubicin) is 23.6% (inactive). The inhibition is -0.64% (inactive) in [7], -4.17% (inactive) in [8] and 0.105% (inactive) in [14]. In addition, the growth inhibition in experiment [9] was -0.235% (inactive); in experiment [10] it was 2.31% (inactive). For the same molecule, in experiment [11], the viability increase was -7.54% (inactive). In addition, the RAM network inhibition in experiment [15] is 3.61% (inactive).
Turning to `Cc1nc2ccccn2c1/C(O)=C1\C(=O)C(=O)N(CCCN(C)C)C1c1ccc(F)cc1` (stereo not given), the viability in experiment [1] is 89%; in experiment [3], 89% (inactive); in experiment [4], 94.4% (inactive); in [5], 90.8% (inactive); in experiment [6] (setting [16]) it was 105%; in experiment [6] (setting [17]), 90.8%. Further, the viability in [12] is 104% (inactive); in experiment [13] it was 88.1% (inactive). The Her2 level in experiment [2] is 91% (inactive). Also, in experiment [6] (H69AR cells + 2 uM doxorubicin), the differential viability (reversal) is -13.7% (inactive). The inhibition in experiment [7] was 0.4% (inactive); in [8] it was 3.11% (inactive); in experiment [14] it was 0.255% (inactive). Moreover, the growth inhibition in experiment [9] was -6.91% (inactive); in experiment [10] it was -14% (inactive). Also, the viability increase in experiment [11] is -2.7% (inactive). Further, the RAM network inhibition in [15] is -2.2% (inactive).
Regarding `CCN(C1CCCCC1)S(=O)(=O)c1ccc(S(=O)(=O)N2CCN(CCC#N)CC2)cc1`, the viability is 105% in experiment [1]; 105% (inactive) in [3]; 75.8% (inactive) in experiment [4]; 87.8% (inactive) in experiment [5]; 98.3% in [6] (setting [16]); 87.8% in experiment [6] (setting [17]). Further, the viability in experiment [12] is 86.6% (inactive); in experiment [13] it was 85.9% (inactive). Moreover, the Her2 level in experiment [2] was 114% (inactive). In addition, the differential viability (reversal) in experiment [6] (H69AR cells + 2 uM doxorubicin) is -10.4% (inactive). Further, the inhibition in experiment [7] was -1.28% (inactive); in [8], -3.5% (inactive); in experiment [14] it was 0.645% (inactive). For the same molecule, the growth inhibition in [9] was 4.85% (inactive); in experiment [10] it was 3.67% (inactive). The viability increase in experiment [11] was -3.47% (inactive). Also, the RAM network inhibition in experiment [15] was -1.33% (inactive).
For the molecule `CC(C)C(=O)Nc1ccc(-c2nc3cccnc3o2)cc1`, the viability in experiment [1] was 93.5%; in experiment [3], 93.5% (inactive); in experiment [4] it was 128% (inactive); in experiment [5], 95.2% (inactive); in [6] (setting [16]), 99.4%; in experiment [6] (setting [17]) it was 95.2%. The viability in [12] is 101% (inactive); in experiment [13], 104% (inactive). Further, in experiment [2], the Her2 level was 82% (inactive). Further, the differential viability (reversal) in [6] (H69AR cells + 2 uM doxorubicin) is -4.14% (inactive). Besides, the inhibition in experiment [7] is 1.03% (inactive); in experiment [8], -5.33% (inactive); in experiment [14], 2.22% (inactive). Besides, the growth inhibition in experiment [9] is -11.7% (inactive); in [10], -2.21% (inactive). Moreover, the viability increase in experiment [11] is 1.32% (inactive). Further, the RAM network inhibition in experiment [15] was 1.35% (inactive).
With `COc1cc(OC)c2c(c1)OC(c1ccc(OC)c(OC)c1)C(O)C2=O` (stereo not given), the viability in [1] is 90.5%; in experiment [3], 90.5% (inactive); in experiment [4] it was 112% (inactive); in experiment [5] it was 90.9% (inactive); in experiment [6] (setting [16]) it was 78%; in experiment [6] (setting [17]), 90.9%. For the same molecule, the results for the viability in experiment [12] and in experiment [13] were 101% (inactive) and 100% (inactive), respectively. The Her2 level in experiment [2] was 79% (inactive). Further, in [6] (H69AR cells + 2 uM doxorubicin), the differential viability (reversal) was 12.9% (inactive). The inhibition in [7] is -2.67% (inactive); in experiment [8] it was 0.82% (inactive); in [14] it was 2.65% (inactive). In addition, the growth inhibition in experiment [9] was -13.6% (inactive); in [10], -14.9% (inactive). In [11], the viability increase was -1.91% (inactive). For the same molecule, the RAM network inhibition in experiment [15] is 2.25% (inactive).
